Assay results: PubChem BioAssay (NCATS)
Inconclusive results are not listed. The source made the active and inactive calls. Calls follow the shape of the dose curve; as a rule, active = well fitted curve in the direction sought with a large enough effect; inconclusive = small, poorly fitted or top-dose-only effect, or another doubt; inactive = no such curve, though single readings can be large; an effect the other way counts as inactive or inconclusive.

Test system: NIH3T3
Test: Cytotoxic Profiling of Annotated Libraries Using Quantitative High-Throughput Screening (AID 1296008); also: nearly all actives have a fitted effect of over 60% in size
Details: Five cell lines viability, CellTiter-Glo ATP luminescence, 48-72 h; max response: hits give low values
Summary of the method: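 Cytotoxicity was measured as CellTiter-Glo ATP luminescence, read after 10 min at room temperature. Compound treatment of the cells lasted 48 or 72 hr at 37 degrees Celsius in a qHTS format.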
% is scaled to controls: 0 for no effect and ±100 for the full control effect; potency is read from the fitted curve at half-maximal effect.

SMILES	max response	Potency
COc1cc([C@@H](CC(=O)O)c2ccc(C)c(CN3C[C@@H](C)Oc4ccccc4S3(=O)=O)c2)cc2nnn(C)c12	3.5% (inactive)	
C[C@@H]1COCCN1c1cc(C2(S(C)(=N)=O)CC2)nc(-c2ccnc3[nH]ccc23)n1 (some centres not stated)		4.17 µM (active)
CCN1CCN(Cc2ccc(-c3cc4c(NC(C)c5ccccc5)ncnc4[nH]3)cc2)CC1 (configuration not stated)		8.2 µM (active)

Test system: C33A
Test: Primary qHTS to identify gynecologic anti-cancer compounds using libraries of approved drugs and bioactive compounds (AID 1345084); also: nearly all actives have a fitted effect of over 55% in size
Details: Gynecologic cancer cell panel viability, ATPlite luminescence, 48 h; series mostly up to 57.5 µM; activity change, negative = cytotoxicity: at the top concentration
Summary of the method: (§1)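 48 h compound exposure at 37 C, 5% CO2; five-point qHTS. ATPlite luminescence readout of cell ATP.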

SMILES	activity change, negative = cytotoxicity	Potency
O=[N+]([O-])c1ccc(-[n+]2nc(-c3ccccc3)nn2-c2ccc(I)cc2)cc1	-5.38% (inactive)	
COc1ccccc1NC(=O)Nc1ccc2ccccc2c1	-9.49% (inactive)	
C=C(C)C(=O)OC1[C@@H]2C(=C)C(=O)O[C@@H]2C[C@@H](C)[C@@H]2C=CC(=O)[C@@]12C (some centres not stated)	-14.2% [at 38.5 µM] (inactive)	
COc1cc2ncnc(Nc3ccc(Oc4ccccc4)cc3)c2cc1OC	-16.6% (inactive)	
CCC(C)n1cc(C)c2c(C(=O)NCc3c(C)cc(C)[nH]c3=O)cc(-c3ccc(N4CCNCC4)nc3)cc21 (configuration not stated)	2.83% (inactive)	
CC(C)[C@@H](C)/C=C/[C@@H](C)[C@H]1CC[C@H]2C3=CC=C4C[C@@H](O)CC[C@]4(C)C3=CC[C@]12C	-7.21% (inactive)	
Cn1c(NC[C@@H](N)Cc2ccccc2)nc(-c2ccncc2)c(-c2ccc3ccccc3c2)c1=O	2.75% (inactive)	
Nc1ncnc2c1ncn2[C@@H]1O[C@H](CO)C[C@H]1O	-19.4% (inactive)	
CC(=O)N1c2ccc(-c3ccc(C(=O)O)cc3)cc2C(Nc2ccc(Cl)cc2)CC1C (configuration not stated)	-12.7% (inactive)	
COc1ccc(C(=O)N(CCC(C)C)Cc2nc(C)c(C)n2Cc2ccccc2C)c(OC)c1	-2.28% (inactive)	
O=C(Nc1ccc(F)cc1)N1CCc2ccccc2C1c1ccc(C(F)(F)F)cc1 (configuration not stated)	-9.55% (inactive)	
Cc1ccc(C(=O)N2CCN(c3ccc([N+](=O)[O-])cc3)CC2)cc1Cl	-25.2% (inactive)	
CN(C)C(=O)c1cc2cnc(Nc3ccc(N4CCNCC4)cn3)nc2n1C1CCCC1	1.04% (inactive)	
C=C1/C(=C/C=C2\CCC[C@]3(C)[C@@H]([C@H](C)/C=C/C(=O)C4CC4)CC[C@@H]23)C[C@@H](O)C[C@@H]1O	-3.16% (inactive)	
CC(C)(C)c1ccc(-c2nc3ccccc3[nH]2)cc1		1.26 µM (active)
COc1cc(O)c(C(=O)CCc2ccc(O)cc2)c(O[C@@H]2O[C@H](CO)[C@@H](O)[C@H](O)[C@H]2O)c1	-4.6% [at 25.3 µM] (inactive)	

SMILES	activity change, negative = cytotoxicity	Potency
CCN1CCN(Cc2ccc(-c3cc4c(NC(C)c5ccccc5)ncnc4[nH]3)cc2)CC1 (configuration not stated)	-34.3% (inactive)	
CN1CCN(C(=O)c2ccc(Nc3nccc(-c4cccs4)n3)cc2Cl)CC1	-1.35% (inactive)	
Cc1ccc2c(Nc3ccc(Cl)cc3)nccc2c1Nc1ncccc1-c1ncnc2nc[nH]c12	-15.1% (inactive)	
Cc1ccc(C2(COC(=O)C(C)C)CO2)c(OC(=O)C(C)C)c1 (configuration not stated)	-14.7% [at 38.5 µM] (inactive)	
CC1(C)CC23[C@@H]4CC(=O)[C@@H]2COC(=O)[C@@H]3CC[C@H]41	-2.34% (inactive)	
COc1cc2ncnc(Oc3cccc(NC(=O)Nc4cc(C(C)(C)C(F)(F)F)on4)c3)c2cc1OC	1.13% (inactive)	
O=C(NNc1ccccc1)c1ccncc1	3.31% (inactive)	
CN(CCCNC(=O)c1ccc2nc3c(c(Cl)c2c1)CCCC3)Cc1ccccc1	-15% (inactive)	
CCN(CCCOc1ccc2c(Nc3cc(CC(=O)Nc4cccc(F)c4)[nH]n3)ncnc2c1)CCOP(=O)(O)O	-5.15% (inactive)	
OCC(Cc1ccccc1)Nc1nc(Oc2ccc3c(c2)CCC3)nc2c1ncn2Cc1ccc(-c2ccccc2)cc1 (configuration not stated)	-0.219% (inactive)	
CCN(CC)c1ccc(C(=C2C=CC(=[N+](CC)CC)C=C2)c2cc(S(=O)(=O)O)ccc2S(=O)(=O)[O-])cc1		10 µM (active)
Cc1[nH]c(/C=C2\C(=O)Nc3ccc(F)cc32)c(C)c1C(=O)NC[C@H](O)CN1CCOCC1	-7.05% (inactive)	
CC1CCC2C(=CCC(O)C2(C)C)C1(C)Cc1c(O)cc(CO)c(C=O)c1O (configuration not stated)	0.603% [at 38.5 µM] (inactive)	
CCCCn1c(-c2ccccc2)nc(-c2ccccc2)c1CN(Cc1ccc2c(c1)OCO2)Cc1ccc2c(c1)OCO2	-9.61% (inactive)	
O=C(NCc1ccc(Oc2ccccc2)cc1)c1nc(-c2cc(Br)c(O)c(Br)c2)no1	18.1% (inactive)	

Test system: CAOV3
Test: as above
Details: Gynecologic cancer cell panel viability, ATPlite luminescence, 48 h; series mostly up to 57.5 µM; activity change, negative = cytotoxicity: at the top concentration
Summary of the method: as §1

SMILES	activity change, negative = cytotoxicity	Potency
COc1ccccc1NC(=O)Nc1ccc2ccccc2c1	-28.7% (inactive)	
C=C(C)C(=O)OC1[C@@H]2C(=C)C(=O)O[C@@H]2C[C@@H](C)[C@@H]2C=CC(=O)[C@@]12C (some centres not stated)	-7.97% [at 38.5 µM] (inactive)	
CC(C)[C@@H](C)/C=C/[C@@H](C)[C@H]1CC[C@H]2C3=CC=C4C[C@@H](O)CC[C@]4(C)C3=CC[C@]12C	13.5% (inactive)	
CCOC(=O)c1cnn(-c2ccc(NC(=O)C(Cl)=C(Cl)Cl)cc2)c1C(F)(F)F		6.31 µM (active)
CC(=O)N1c2ccc(-c3ccc(C(=O)O)cc3)cc2C(Nc2ccc(Cl)cc2)CC1C (configuration not stated)	-43.7% (inactive)	
Cc1ccc(C(=O)N2CCN(c3ccc([N+](=O)[O-])cc3)CC2)cc1Cl	-8.54% (inactive)	
COc1cc(O)c(C(=O)CCc2ccc(O)cc2)c(O[C@@H]2O[C@H](CO)[C@@H](O)[C@H](O)[C@H]2O)c1	-19.6% [at 25.3 µM] (inactive)	
CN1CCN(C(=O)c2ccc(Nc3nccc(-c4cccs4)n3)cc2Cl)CC1	-7.82% (inactive)	
Cc1ccc(C2(COC(=O)C(C)C)CO2)c(OC(=O)C(C)C)c1 (configuration not stated)	-23.4% [at 38.5 µM] (inactive)	
COc1cc2ncnc(Oc3cccc(NC(=O)Nc4cc(C(C)(C)C(F)(F)F)on4)c3)c2cc1OC	12.7% (inactive)	
O=C(NNc1ccccc1)c1ccncc1	15.7% (inactive)	
CN(CCCNC(=O)c1ccc2nc3c(c(Cl)c2c1)CCCC3)Cc1ccccc1	-4.26% (inactive)	
C=CC(=O)Nc1cc(Nc2nccc(-c3cn(C)c4ccccc34)n2)c(OC)cc1N(C)CCN(C)C		35.5 µM (active)
CCN(CC)c1ccc(C(=C2C=CC(=[N+](CC)CC)C=C2)c2cc(S(=O)(=O)O)ccc2S(=O)(=O)[O-])cc1		28.2 µM (active)
O=C(NC(NC(=S)Nc1ccc(F)c([N+](=O)[O-])c1)C(Cl)(Cl)Cl)C(c1ccccc1)c1ccccc1 (configuration not stated)	6.32% [at 25.3 µM] (inactive)	
CC1CCC2C(=CCC(O)C2(C)C)C1(C)Cc1c(O)cc(CO)c(C=O)c1O (configuration not stated)	-1.85% [at 38.5 µM] (inactive)	
CCCCn1c(-c2ccccc2)nc(-c2ccccc2)c1CN(Cc1ccc2c(c1)OCO2)Cc1ccc2c(c1)OCO2	-1.85% (inactive)	
COc1ccc(CNC(=O)Nc2ncc([N+](=O)[O-])s2)cc1	-17.4% (inactive)	
